# Experimental data from PubChem BioAssay (NCATS).
# Records with an inconclusive call do not appear. Where a call stands in place of a potency, no number is given. Active and inactive are the calls of the source. Calls come from the whole dose curve; as a rule, active = well fitted cell-killing curve with a large enough effect; inconclusive = small, poorly fitted or top-dose-only effect, or effect the other way; inactive = no such curve, though single readings can be large or run the other way.
# Assay: Cell Viability - LYMP2-004 (AID 966);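 note: cells exposed to compound for 24 h; nearly all actives have a fitted effect of over 65% in size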
# Conditions: LYMP2-004 lymphoblastoid cell viability, qHTS; series mostly up to 92.2 µM
# From the text: NIH Chemical Genomics Center [NCGC]
# NIH Molecular Libraries Screening Centers Network [MLSCN]
# National Institutes of Environmental Health Sciences [NIEHS]
# National Toxicology Program [NTP]
# We have developed a 1536-well cell-based assay for quantitative high throughput screening (qHTS) against a number of cell lines to determine in vitro cytotoxicity of small molecules. This particular assay uses a human lymphoblastoid cell line (LYMP2-004) purchased from Coriell Institute for Medical Research.
# NCGC Assay Protocol Summary:
# The CellTiter-Glo luminescent cell viability assay (Promega) is a homogeneous method to measure the number of viable cells in culture. The end point readout of this assay is based on quantitation of intracellular ATP, an indicator of metabolic activity, using the luciferase reaction. Luciferase catalyzes the oxidation of beetle Luciferin to oxyluciferin and light in the presence of ATP. The luminescent signal is proportional to amount of ATP present.
# Using the CellTiter-Glo luminescent cell viability assay, the amount of cellular ATP was measured in the lymphoblastoid cell line with complete culture medium following compound treatment for 24 hours. The assay was performed in opaque white Kalypsys 1536-well plates. In the screen, tetraoctylammonium bromide was used as positive control. Library compounds were measured for their ability to cause acute toxicity in the cell line, as reflected by a decrease in intracellular ATP levels, in a concentration-dependent manner. […] AC50 values were determined from concentration-response data modeled with the standard Hill equation.
# qHTS protocol for CellTiter Glo lymphoblastoid cellular assay
# [Step] [Parameter] [Value] [Description]
# 1. Reagent; 5 uL; 2500 lymphoblastoid cells/well
# 2. Time; 5 hr; 37 C incubation
# 4. Controls; 23 nL; Tetraoctylammonium bromide 6.4pM to 92 uM
# 5. Time; 24 hr; 37 C incubation
# 6. Reagent; 5 uL; CellTiter Glo reagent
# 7. Time; 30 min; Room Temperature
# 8. Detection; Luminescence; Viewlux plate reader
# Keywords: cell viability, cytotoxicity, lymphoblastoid cell line, luminescence, NTPHTS, NTPHTS_NCGC, NIEHS, DSSTox, MLSMR, MLSCN, NIH Roadmap, qHTS, NCGC
row,SMILES,Potency
1,Cc1ccc2ncccc2c1,inactive
2,CC(=O)Nc1ccc(N)cc1,inactive
3,CCCCCCCCN,inactive
4,COc1ccc(N)c(OC)c1,inactive
5,CCOC(C)(C)C,inactive
6,CCCCC(CC)CNCC(CC)CCCC (stereo not given),inactive
7,CC(C)Nc1ccccc1,inactive
8,CC(=O)c1cccc([N+](=O)[O-])c1,inactive
9,CCC(C)(C)OC,inactive
10,Cc1cc(C)cc(N)c1,inactive
11,NS(=O)(=O)O,inactive
12,O=C1OC(=O)c2cc([N+](=O)[O-])ccc21,inactive
13,O=[N+]([O-])c1cc(C(F)(F)F)ccc1Cl,inactive
14,C=C(C)C(=O)OCC(C)C,inactive
15,C=CCCC,inactive
16,COc1ccccc1[N+](=O)[O-],inactive
17,C1CCOC1,inactive
18,Cc1cccc(C(=O)O)c1[N+](=O)[O-],inactive
19,CCCCOCCOCCSC#N,inactive
20,N#CC1(O)CCCCC1,inactive

row,SMILES,Potency
1,NC(=O)NC(N)=O,inactive
2,CSc1ccc(C=O)cc1,inactive
3,CCC(O)C(C)(C)C (stereo not given),inactive
4,CC(=O)c1cc(C)oc1C,inactive
5,O=[N+]([O-])c1cccc(Cl)c1,inactive
6,CC(O)COC(C)(C)C (stereo not given),inactive
7,NC(=S)NNC(N)=S,inactive
8,O=Cc1c(Cl)cccc1Cl,inactive
9,Cc1cccc(C)c1,inactive
10,Fc1ccccc1,inactive
11,C=C(C)C(N)=O,inactive
12,O=C(Cl)c1cccc([N+](=O)[O-])c1,inactive
13,Nc1cccc(N)c1,inactive
14,OCCO,inactive
15,C=CCOC(=O)COCCC(C)C,inactive
16,CCC(C)=O,inactive
17,O=C1OC(=O)c2c(Cl)c(Cl)c(Cl)c(Cl)c21,inactive
18,CC(=O)C1(C)CC2=C(CCCC2(C)C)CC1C (stereo not given),inactive
19,O=C(O)/C=C/C(=O)O,inactive
20,CCCCCCCCC/C=C/CC1CC(=O)OC1=O (stereo not given),inactive
